# Most compounds without a hit are left out; they make up all but 2.4% or so of the library.
# GLP1R cytotox = qHTS of GLP-1 Receptor Inverse Agonists: Cytotox Screen | HEK293 cAMP-luciferase reporter cells, luminescence, 24 h | Potency, µM (series often up to 38.3 µM), inactives show at the highest dose activity change, negative = inhibition, hits mostly inhibitors | 410,000 compounds, 0.13% hits | AID 624418, 2012;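 further: loss of luciferase light is scored as toxicity; potency means the concentration at half of the fitted maximal effect; on the % scale 0 is the no-effect control and ±100 the full control effect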
#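 Luminescence readout: signal drop marks cytotoxicity. Plated cells grew 12 h at 37 °C, 5% CO2, received 23 nL compound for 24 h, then got luciferase reagent, read after 12 min at RT.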
# TRHR ag = qHTS for Small Molecule Agonists and Allosteric Enhancers of Human TRH Receptor: Primary Screen for Agonists | TRHR cells, calcium flux fluo-8, FDSS agonist mode | activation, % at 2 µM | 360,000 compounds, 0.18% hits | AID 493084, 2011; in the data active means activation above about 30%; further: 0% is about no effect
# Target sequence (P34981 whole entry, looked up): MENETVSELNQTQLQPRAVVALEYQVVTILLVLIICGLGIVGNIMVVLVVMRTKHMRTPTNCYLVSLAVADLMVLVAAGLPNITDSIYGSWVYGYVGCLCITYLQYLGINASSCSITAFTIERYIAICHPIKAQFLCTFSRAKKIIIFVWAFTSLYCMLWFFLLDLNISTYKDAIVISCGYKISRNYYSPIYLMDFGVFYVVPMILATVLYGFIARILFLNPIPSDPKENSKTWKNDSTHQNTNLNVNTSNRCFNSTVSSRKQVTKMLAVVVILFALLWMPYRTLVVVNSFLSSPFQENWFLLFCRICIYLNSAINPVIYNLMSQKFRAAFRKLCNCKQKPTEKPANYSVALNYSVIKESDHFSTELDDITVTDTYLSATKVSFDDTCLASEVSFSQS
#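 Agonist-mode FDSS calcium read (Ex 480/Em 530, 1 s cycles) in 1536-well TRHR cells with fluo-8 dye, after 10-cycle baseline and 23 nL compound addition; TRH at EC20 (10 nM final) added afterwards for the enhancer phase.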
# GLP1R inv ag = qHTS of GLP-1 Receptor Inverse Agonists (Inhibition Mode); HEK293 GLP-1R CRE-luciferase, luminescence, 24 h; GLP-1R form is constitutively active; Potency, µM (titrated, usually from 38.3 µM), without a hit: at the highest dose activity change, negative = inhibition, hits mostly inhibitors; Glucagon-like peptide 1 receptor (Homo sapiens), P43220; 410,000 compounds, 1.6% hits; further: potency means the concentration at half of the fitted maximal effect; on the % scale 0 is the no-effect control and ±100 the full control effect; nearly all actives have a fitted effect of over 55% in size
#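 Constitutively active GLP-1R drives a cAMP-responsive luciferase in stably transfected HEK293 cells; test compounds are added after overnight (12 h) attachment and left 24 hr, and signal loss in luminescence marks inhibition.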
# GLP1R ag = qHTS of GLP-1 Receptor Agonists; HEK293 GLP-1R CRE-luciferase, luminescence, 4-6 h; cells express a hypersensitive GLP-1R form; Potency, µM (highest dose often 45.6 µM), for the others: at the top dose activation, most hits filed as activators; 380,000 compounds, 0.007% hits; AID 624172, 2012; further: potency means the concentration at half of the fitted maximal effect; % of control where 0% means no effect
# PTHR1 agonist = qHTS for PTHR1 Agonists: Primary Screen. 410,000 compounds, 0.075% hits. HEK293 GP2 PTHR1 cells, GloSensor cAMP luminescence, 1 h. Parathyroid hormone/parathyroid hormone-related peptide receptor (Homo sapiens), Q03431. Potency, µM (highest dose often 115 µM), for the others: at the top dose activation, most hits filed as activators; further: potency means the concentration at half of the fitted maximal effect; nearly all actives have a fitted effect of over 55% in size
#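 HEK-293-derived GP2 cells expressing PTHR1 and a GloSensor cAMP reporter, 3,000/well, plated overnight, given luciferin plus IBMX (each 0.5 mM as added) for 1 h at 37 °C, then compound for 1 h at 37 °C. Luminescence was read after 15 min at room temperature.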
# TRHR enhancer = qHTS for Small Molecule Agonists and Allosteric Enhancers of Human TRH Receptor: Primary Screen for Enhancers. enhancement, % at 2 µM. TRHR cells, fluo-8 calcium fluorescence, EC20 TRH enhancement. 360,000 compounds, 0.66% hits; in the data active means enhancement above about 30%; further: 0% is about no effect
#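 TRHR-expressing cells loaded with fluo-8 calcium dye were read kinetically (ex 480/em 530) during compound addition, then stimulated with an EC20 of TRH (10 nM final). Enhancement of the Gq-mediated intracellular calcium response was scored.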
# * marks the source's active call; other numbers are inactive results; i = inactive; ? = inconclusive; . = not tested or not shown; [ ] = remark or other dose. Unless noted, the call rests on the fitted dose curve; in most records, active means well fitted curve in the direction sought with a large enough effect; inconclusive means small, poorly fitted or top-dose-only effect, or another doubt; inactive means no such curve, though single readings can be large; an effect the other way counts as inactive or inconclusive.
SMILES,GLP1R cytotox,TRHR ag,GLP1R inv ag,GLP1R ag,PTHR1 agonist,TRHR enhancer
COc1ccc2[nH]c3c(c2c1)CCN1C(=O)C(CC(=O)NCC24CC5CC(CC(C5)C2)C4)C[C@H](C(=O)N(C(C)C)C(C)C)[C@@]31C (some centres not stated),2%,.,10µM*,-3%,-18%,.
O=C(Nc1ccccc1C(=O)N1CCCC1)c1cccc(S(=O)(=O)N2CCCCCC2)c1,3%,-1,0%,15%,-11%[57.5 µM],-5
CCCCNC(=S)N1CCN(C(c2ccccc2)c2ccccc2)CC1,-2%,11,8.9µM*,9%,i,-3
C/C(=C\C(=O)c1ccc(Br)cc1)NNC(=O)c1ccc(O)cc1,?,0,4.5µM*,-7%,25%,7
CC(C)c1ccc(NC(=O)C(c2ccccc2)N(C)C(=O)CCc2c[nH]c3ccccc23)cc1 (configuration not stated),-2%,.,10µM*,-1%,-3%,.
O=C(COC(=O)C1=COCCO1)Nc1ncc(Cl)cc1Cl,0%,1,5%,-17%,i,-7
COc1cccc2c1C(=O)c1c(O)c3c(c(O)c1C2=O)C[C@](O)(C(C)=O)C[C@H]3O[C@@H]1C[C@@H](N)[C@@H](O)[C@@H](C)O1,-36%,10,2.8µM*,-12%,-13%,-7
CC(C)CCn1nnnc1CN1CCN(C(c2ccccc2)c2ccccc2)CC1,-10%,0,13µM*,8%,-13%,-1
CCCCN1C(=S)NC[C@@H]1Cc1cccc2ccccc12,?,-1,?,14%,-66%,0
Cc1cnc(C(=O)N2CCc3c([nH]c4ccccc34)C2c2ccc(F)cc2)cn1 (configuration not stated),2%,-1,?,4%,-6%,3
S=C(NCCC(c1ccccc1)c1ccccc1)Nc1cccc(Cl)c1,?,0,11µM*,-4%,-17%[57.5 µM],-2
CCCS(=O)(=O)N1CC(=O)N(c2ccc(C)c(Cl)c2)C(C)(C(=O)NC2CCCCCC2)C1 (configuration not stated),-10%,-1,9%,.,i,-11
CC(C)c1nnc(N2C(=O)C(O)=C(C(=O)c3cccs3)C2c2ccccc2)s1 (configuration not stated),0%,169*,-4%,-1%,-25%,3
COc1cc2oc(=O)ccc2cc1[C@H](O)[C@@H](O)C(C)(C)O,10%,0,13%,2%,-24%,39*
C=C(C)COc1ccc(-c2ncnc(C(F)(F)F)c2-c2ccccc2)c(O)c1,1%,0,2.8µM*,13%,-34%,0
CCOCN(C(=O)Cn1c(CC(C)C)nc2ccccc21)c1c(C)cccc1CC,-13%,-1,11µM*,-4%,-6%,4
Cc1cccn2c(=O)c3cc(C(=O)Nc4ccc(Cl)c(Cl)c4)sc3nc12,-3%,1,3%,.,-19%,0
COc1ccc(C2C(C(=O)c3cccs3)=C(O)C(=O)N2c2nnc(C)s2)cc1OC (configuration not stated),?,193*,19%,6%,i,8
Cc1cc(Cl)ccc1OC(C)C(=O)N1CCCN(C(=O)C(C)Oc2ccc(Cl)cc2C)CC1 (configuration not stated),?,0,5µM*,-25%,-13%,-6
CCNCc1cc(Cl)c(OCc2ccccc2)c(OCC)c1,-17%,1,?,8%,i,-4
COc1ccc(C(CNC(=O)c2oc3c(Cl)cccc3c2C)N2CCCC2)cc1 (configuration not stated),?,0,10µM*,23%,-59%,2
O=C1NN=C(c2ccccc2)CC1c1ccc(Cl)cc1Cl (configuration not stated),-7%,0,7.9µM*,12%,i,-6
COc1cc(CNC2CCCCCCC2)cc(Cl)c1OCC(N)=O,4%,0,-18%,-5%,-5%,-6
CC(=O)c1ccc(NC(=O)c2ccc3nc(C)sc3c2)cc1,-4%,0,10%,-4%,-46%,4
CCn1c(CN2CCCCC2)nc2cc(NC(=O)COc3cc(C)ccc3C(C)C)ccc21,5%,0,?,.,-1%,-2
SMILES,GLP1R cytotox,TRHR ag,GLP1R inv ag,GLP1R ag,PTHR1 agonist,TRHR enhancer
CC(Oc1ccc(Cl)cc1)c1ccnn1S(=O)(=O)c1ccc(Cl)cc1 (configuration not stated),-7%,1,?,-8%,-29%,-6
Cc1cccc(NC(=O)Cn2c(=O)ccc3cc(S(=O)(=O)N4CCCC4)ccc32)c1C,-9%,0,21%,2%,-7%,-1
S=C1NC[C@H](CC2CCCCC2)N1CC1CCCCC1,5.6µM*,0,4.5µM*,1%,-65%,-1
Cc1ccccc1SCCNC(=O)c1ccccc1Br,-6%,-1,?,29%,-42%,33*
Cc1ccc(C)c(N2CCN(CCCNC(=O)Cn3ncc4c([nH]c5ccccc54)c3=O)CC2)c1,2%,0,15%,.,-38%,4
Cc1ccc(NC(=O)CCN2C(=O)c3ccccc3C2=O)cc1,0%,0,13%,1%,-19%,-8
COc1ccc(-c2cc(C)no2)cc1S(=O)(=O)N1CCCN(Cc2ccc(F)cc2)C1,4%,0,7.1µM*,-1%,-3%,-5
Cc1cccc(C)c1OCC(=O)N(Cc1ccccc1F)C1CCS(=O)(=O)C1 (configuration not stated),8%,0,-25%,.,10%,-3
O=C(c1ccc(OC2CCN(Cc3ccccc3C(F)(F)F)CC2)cc1)N1CCCCC1,?,0,5µM*,-4%,-34%,-1
O=C(c1cccs1)c1cn(CCOc2ccc(F)cc2)c2ccccc12,0%,0,11µM*,.,-1%,4
COc1cc(S(=O)(=O)N2CCCN(C)CC2)ccc1NC(C)=O,0%,0,14%,-1%,-19%,30*
FC(F)(F)c1cc(-c2ccco2)nc(NCc2ccccc2)n1,0%,1,0%,1%,i,-4
CCOc1ccc(NC(=O)c2ccc(F)c(S(=O)(=O)N(Cc3ccc(C(=O)OC)cc3)Cc3ccc(OC)c(OC)c3)c2)cc1,-14%,0,-13%,.,i,-1
Cc1ccc(S(=O)(=O)NCCCCCC(N)=O)cc1,-7%,1,1%,-7%,-8%[57.5 µM],13
O=C(c1cc2c(s1)CCCC2)N1CCN(Cc2ccc3c(c2)OCO3)CC1,-25%,-1,13µM*,6%,-9%[57.5 µM],-2
CCCCC(=O)OC1=C(C(=O)c2ccccc2)N(CCC)S(=O)(=O)c2ccccc21,-25%,2,11µM*,.,-4%,-2

# Source: PubChem (National Center for Advancing Translational Sciences (NCATS))
